This excerpt belongs to a sample that is enriched for hits.
Methyltransferases = Primary Screen for Target Class Profiling of Small Molecule Inhibitors of Methyltransferases. actives 3.9% (n = 25,000). calls only at 40 µM. purified enzyme, MTase-Glo SAH luminescence; hits give low values; call rule not given here
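Each enzyme was reacted with SAM and its substrate, with compounds tested once at 40 uM; SAH formed was read by MTase-Glo luminescence.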
Numbers without * were called inactive; i = inactive; + = active, no number; ! = not confirmed by another sample. On the % scale 0 is the no-effect control and ±100 the full control effect.

SMILES | Methyltransferases
C=C1C(=O)O[C@@H]2C3=C(C)CCC[C@]3(C)CC[C@@]12O | +
COc1ccc(OC)c(CCNC(=O)CCc2nnc3n(Cc4ccccc4Cl)c(=O)c4ccccc4n23)c1 | i
COC(=O)C1(C)CCC2(C(=O)O)CCC3(C)C(=CCC4C5(C)CC(O)C(OC6OCC(O)C(O)C6O)C(C)(CO)C5CCC43C)C2C1 (centres undefined) | i
O=C(NCc1ccc2c(c1)OCO2)c1sc(=S)n2c1[nH]c(=O)c1cc3c(cc12)OCO3 | i
COc1ccccc1N1CCN(C(=O)Cn2c(=O)n3nc(-c4ccccc4)nc3c3ccccc32)CC1 | i
CC1(C(=O)NC2CCCCC2)Cn2nc(-c3cccs3)cc2C(=O)N1Cc1cccc(Cl)c1 (centres undefined) | i
CC1(C(=O)NC2CCCCCCC2)Cc2ccccc2C(=O)N1Cc1cccs1 (centres undefined) | i
C=C1C(=O)O[C@H]2[C@H]1[C@@H](OC(=O)/C(C)=C\C)C[C@]1(C)O[C@@H]1[C@H]1O[C@H]1C(=C)[C@H]2O | i
CCCN1C(=O)c2c(C(=O)NCc3cc(OC)ccc3OC)ncn2CC1(C)C(=O)NCc1ccc(C)cc1 (centres undefined) | i
O=C(NCc1ccc(OC(F)(F)F)cc1)C1c2c(F)cccc2C(=O)N1CCc1ccccn1 (centres undefined) | i
CCN1CCN(C(=O)c2ccc(-c3nnc4ccc(NC(=O)C5CC5)cn34)cc2)CC1 | i
CN1CCc2c(n(Cc3ccc(C(=O)NO)cc3)c3ccccc23)C1 | +
CC(C)NC(=O)c1ccc2c(=O)n(C(C)C)c3nn(CC(=O)N(C)c4ccc(F)cc4)c(=O)n3c2c1 | i
CN1CCCN(CC(=O)N2CCCC(c3ccc(C(=O)O)cc3)C2)CC1 (centres undefined) | i
CC1=CC(=O)[C@@]2(C(C)C)C[C@@H]12 | +
COCCN1C(=O)c2nc3ccccc3n2CC1(C)C(=O)NC1CCCCCC1 (centres undefined) | i
Cc1nnsc1C(=O)N[C@H]1CCN(C(=O)c2ccco2)[C@H](C(=O)N[C@H](Cc2c[nH]c3ccccc23)C(N)=O)C1 | i
CNCCN1CCC(c2cc(CN(C)C(=O)c3cccc(Oc4ccccc4)c3)ccn2)CC1 | i
COC(=O)c1ncn2c1C(=O)N(Cc1ccc(C)o1)C(C)(C(=O)NCc1ccccc1)C2 (centres undefined) | i
CCN(Cc1ccccc1)C(=O)CCn1ccc2cc(S(=O)(=O)N3CCCCC3)ccc21 | i
C=C1C(=O)O[C@@H]2C(OC(=O)/C(C)=C\C)/C(C)=C\C(=O)/C=C(\C)C[C@H](O)[C@@H]12 (some centres undefined) | i
COc1ccc(CNC(=O)c2cc3n(n2)CC(C)(C(=O)NC2CCCCCC2)N(C)C3=O)cc1 (centres undefined) | i
Cc1ccc(Cn2c(=O)c3ccccc3n3c(CCC(=O)N4CCN(c5cccc(C)c5C)CC4)nnc23)cc1 | i
CCn1nnc2c(N3CCOCC3)nc(-c3ccc(NC(=O)Nc4ccc(C(=O)N5CCN(C)CC5)cc4)cc3)nc21 | +
Cc1ccc(N2CCN(S(=O)(=O)c3ccc4[nH]c(=O)[nH]c4c3)CC2)c(C)c1 | i
SMILES | Methyltransferases
CCOc1ccc(CN2C(=O)c3ccc(-c4ccco4)n3CC2(C)C(=O)NC2CCCCC2)cc1 (centres undefined) | i
Nc1nccc(Oc2ccc(NC(=O)c3c[nH]cc(-c4ccc(F)cc4)c3=O)cc2F)c1Cl | +
Cc1ccc(NS(=O)(=O)c2ccc3[nH]c(=O)[nH]c3c2)cc1F | i
CCOC(=O)c1cc2n(n1)CC(C)(C(=O)NC1CCCC1)N(c1ccc(C)cc1Cl)C2=O (centres undefined) | i
Nc1ccc(-c2ccc3ncc4ccc(=O)n(-c5cccc(C(F)(F)F)c5)c4c3c2)cn1 | +
CN1CCN(C2CCC(n3cc(-c4ccc(Oc5ccccc5)cc4)c4c(N)ncnc43)CC2)CC1 (centres undefined) | +
NS(=O)(=O)c1ccc(Nc2nc(OCC3CCCCC3)c3[nH]cnc3n2)cc1 | +
CC(C)(C)c1nn2c(SCC(=O)Nc3ccc(Cl)cc3)nnc2[nH]c1=O | i
Cc1cc(C)c(NC(=O)c2ncn3c2C(=O)N(C2CC2)C(C)(C(=O)NCc2ccc(F)cc2)C3)c(C)c1 (centres undefined) | i
C=C[C@H]1[C@H](O[C@@H]2O[C@H](CO)[C@@H](O)[C@H](O)[C@H]2O)OC=C(C(=O)OC)[C@H]1CCO | +
Cc1ccc(CNC(=O)C2(C)Cn3cnc(C(=O)NCc4ccccc4Cl)c3C(=O)N2C2CC2)cc1 (centres undefined) | i
CC1=CCC(O)C2(C)CCC3C(C)C(=O)OC3C12 (centres undefined) | +
CC(C)n1c(=O)c2ccc(C(=O)NC3CCCCC3)cc2n2c(=O)n(Cc3ccc(Cl)cc3)nc12 | i
Cc1ccc(C)c(NS(=O)(=O)c2cc3[nH]c(=O)[nH]c3cc2C)c1 | i
CCC(C)C(C(=O)O)N1Cc2c(OCC=C(C)C)c(C)c(OC)c(C(=O)O)c2C1=O (centres undefined) | i
CC1=C2C3OC(=O)C(C)C3(O)CCC2(C)CCC1 (centres undefined) | i
CC(=O)NC(Cc1c[nH]c2ccccc(=O)c12)C(=O)O (centres undefined) | +
Cc1[nH]c(=O)c(C#N)cc1-c1ccc2nccn2c1 | +
CCCn1c(=O)c2cc(Cl)ccc2n2c(SCC(=O)Nc3ccc(OC)c(OC)c3)nnc12 | i
Cc1ccc(C(=O)Cn2nc3n(CCC(C)C)c(=O)c4ccc(C(=O)NC5CCCC5)cc4n3c2=O)cc1 | i
c1ccc2c(Nc3nnc(-c4ccncc4)s3)cccc2c1 | i
C=C(C)C(=O)O[C@H]1/C(C=O)=C\CC/C(CO)=C/[C@H]2OC(=O)C(=C)[C@@H]2[C@@H]1OC | i
OC[C@H]1O[C@@H](O[C@H]2[C@H](OCc3ccccc3)O[C@H](CO[C@@H]3OC[C@@H](O)[C@H](O)[C@H]3O)[C@@H](O)[C@@H]2O)[C@H](O)[C@@H](O)[C@@H]1O | i
CN(Cc1nccs1)c1ncnc2ccc(-c3ccc4c(c3)OCO4)cc12 | +
C[C@H](C(=O)N1Cc2ccccc2CC2(CCN(Cc3ccncc3)C2)C1)c1ccccc1 (some centres undefined) | i
SMILES | Methyltransferases
COC(=O)c1ncn2c1C(=O)N(c1ccc(OC)c(OC)c1)C(C)(C(=O)NCc1ccccc1OC)C2 (centres undefined) | i
CCCn1c(=O)c2cc(F)ccc2n2c(SCC(=O)Nc3ccc(C)cc3)nnc12 | i
CC(C)Cn1c(=O)c2ccccc2n2c(SCC(=O)NC3CCCCC3)nnc12 | i
Cc1[nH]c(=O)c(C#N)cc1-c1ccncc1 | i
COc1ccc(-c2nnc3n(CCc4ccccc4)c(=O)c4ccccc4n23)cc1 | i
CN1C(=O)c2cc3ccccc3n2CC1(C)C(=O)NCC(=O)NCCCc1ccccc1 (centres undefined) | i
Cn1cc(CN2CCOc3cc([S+](=O)([O-])Nc4ccccc4)ccc3C2)cn1 | i
CC(C)CCNC(=O)C1(C)Cn2c(cc3ccccc32)C(=O)N1Cc1cccs1 (centres undefined) | i
Cc1cccc(NC(=O)CSc2nnc3n(CCCOC(C)C)c(=O)c4ccccc4n23)c1 | i
COC(=O)c1cc2n(n1)CC(C)(C(=O)NC1CCC(C)CC1)N(c1ccc(OC)cc1)C2=O (centres undefined) | i
C=CC(C)(CC/C=C(\C)CC/C=C(\C)CC(O)/C=C(\C)C(=O)O)O[C@@H]1O[C@H](CO)[C@@H](O)[C@H](O)[C@H]1O[C@@H]1O[C@H](CO)[C@@H](O)[C@H](O)[C@H]1O (some centres undefined) | i

High-throughput results as filed in PubChem BioAssay.
